# Test results published in PubChem BioAssay (NCI).
# This is part of a sample that, as a whole, favours compounds with a hit. Of some 79,000 tested, about 15% had one in any assay. Values without a mark were called inactive. The source made the active and inactive calls. Rule as the data show it: active = growth inhibition above about 70%; inactive = the rest.
# Key:
# [1] = NCI Yeast Anticancer Drug Screen. Data for the rad50 strain (AID 155);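 also: 0% = growth of vehicle-only cultures of the same strain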; settings: S. cerevisiae rad50 strain growth inhibition; at 50.0 µM; hits give high values
# In short: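 Growth of the mutant yeast was measured after compound exposure and referenced to vehicle-treated cultures.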
# [2] = NCI Yeast Anticancer Drug Screen. Data for the mec2-1 strain (AID 157); settings: S. cerevisiae mec2-1 strain, at 50.0 µM, hits give high values
# In short: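 Using mec2-1 yeast: add compound, measure growth, express inhibition versus vehicle-treated cultures.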
# [3] = NCI Yeast Anticancer Drug Screen. Data for the sgs1 mgt1 strain (AID 161);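 also: 0% = growth of cultures given vehicle only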; settings: S. cerevisiae sgs1 mgt1 strain, at 50.0 µM, hits give high values
# In short: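 Compounds are added to genetically altered yeast, and growth is compared with cultures given vehicle alone to give percent inhibition.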
# [4] = NCI Yeast Anticancer Drug Screen. Data for the cln2 rad14 strain (AID 165);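 also: 0% = growth equal to vehicle treated cultures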; settings: S. cerevisiae cln2 rad14 strain, at 50.0 µM, hits give high values
# In short: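 Yeast strain cln2 rad14, bearing defects in cell cycle control and DNA repair, serves as the test system; values reflect growth inhibition compared with vehicle.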
# [5] = NCI Yeast Anticancer Drug Screen. Data for the bub3 strain (AID 167); settings: S. cerevisiae bub3 mutant strain, at 50.0 µM, hits give high values
# In short: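 Whole-cell yeast assay. The mutant strain was incubated with compounds, and growth inhibition was determined by comparison with vehicle-treated cells.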
# [6] = NCI Yeast Anticancer Drug Screen. Data for the mlh1 rad18 strain (AID 175); settings: S. cerevisiae mlh1 rad18 strain growth inhibition; at 50.0 µM; hits give high values
# In short: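 Steps: expose repair-defective yeast to compound; measure growth; express inhibition against vehicle-treated controls.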
Compound,growth inhibition [1],growth inhibition [2],growth inhibition [3],growth inhibition [4],growth inhibition [5],growth inhibition [6]
Cc1cccc(-n2c(N)cc(=O)[nH]c2=S)n1,-11.5%,-2.2%,-7.8%,-38.4%,-10.1%,-4.15%
NC(N)=NS(=O)(=O)c1ccc(Nc2c3ccccc3nc3c(C(=O)Nc4ccc(S(N)(=O)=O)cc4)ccc(Cl)c23)cc1,-8.55%,-2.1%,-2.75%,29.8%,-2.25%,7.85%
O=C1c2ccc(O)cc2OC(c2ccc(O)c(O)c2)C1O (configuration not stated),7.6%,-7.25%,17.8%,1.85%,6%,6.4%
CC1(C)CS(=O)(=O)CC(C)(C)C(=O)C1=O,-25.6%,-19%,-15%,5.45%,-6%,-3.4%
O=[N+]([O-])c1ccccc1S(=O)(=O)NC1c2ccccc2Oc2ccccc21,31.9%,28.3%,19.4%,2.75%,-0.8%,43.6%
COc1ccc(C2=NCCO2)cc1N,3.6%,0.45%,-13.7%,-5.5%,4.35%,11.4%
CCCCc1c(C#N)c(=O)n2c(N)c(C#N)cnc2c1SC,18.9%,8.45%,21.2%,1.5%,12.7%,25.8%
O=C(CCc1nnc2s/c(=C\c3ccc(Cl)cc3Cl)c(=O)n12)Nc1cc(Cl)c(Cl)cc1Cl,-17.6%,18.2%,-7.4%,20.6%,9.05%,4.35%
COc1cc(/C=C/C(=O)NCCc2c[nH]c3ccc(O)cc23)ccc1O,-9.25%,-0.75%,9.3%,11.8%,3.15%,6.75%
C=C1CCC(OC(C)=O)C2(C)C(OC(C)=O)CC3OC3(C)C2C(OC(C)=O)C2C(C)C(=O)OC2C1Cl (configuration not stated),3.2%,-20.8%,1.55%,6.45%,3%,4.8%
O=S(=O)(OCCCC1CC2C=CC1C2)c1ccc(Br)cc1 (configuration not stated),-1.7%,-12.2%,-17.6%,-7.05%,1.85%,2.45%
NC(CCCNCc1ccccc1)C(=O)O (configuration not stated),31.9%,6.85%,1.65%,12.3%,36.9%,16.3%
CCOC(=O)C(CC[C@@H]1N[C@H](C(N)=O)Cc2c1[nH]c1ccccc21)C(=O)OCC,8.5%,-9.85%,5.3%,7.55%,7.9%,-13.7%
COC(=O)c1ccc(SCCC2(COS(C)(=O)=O)OCCO2)cc1,18.6%,-16.9%,1.35%,18.7%,1.4%,-4.1%
COC(=O)c1ccccc1C1CN=NC12Cc1ccc3c(c1C2=O)CCC3 (configuration not stated),-0.85%,-3.55%,1.75%,-7.3%,7.1%,16.7%
Cc1ccc(C(=O)C[N+]2(C)CCOCC2)cc1,15.8%,-7.5%,16.6%,-21.9%,8.4%,20.4%
Cc1ccc(NS(=O)(=O)c2ccc(F)cc2)c(C)c1,15.4%,19.1%,-2%,-14.2%,-0.2%,-9.15%
CC1(C)OC(=O)C(=Cc2ccc(-c3ccccc3[N+](=O)[O-])o2)C(=O)O1,3.05%,6.25%,31%,23.6%,29.5%,26.6%
Cc1nn(-c2ccccc2)c(SC(C)(C)C)c1C=NCCN=Cc1c(C)nn(-c2ccccc2)c1SC(C)(C)C,28.6%,15.3%,18.2%,24.3%,-5.85%,18.8%

Compound,growth inhibition [1],growth inhibition [2],growth inhibition [3],growth inhibition [4],growth inhibition [5],growth inhibition [6]
COC(=O)C1C(O)C(C(=O)OC)C(C)N(C)C1C (configuration not stated),7.35%,-14.4%,-41.5%,-26.1%,-18.2%,-4.45%
CC(C)C1OC(c2ccccc2)OCC1(C)C (configuration not stated),-14.8%,-18.2%,-4.15%,-39.2%,-4.15%,6.35%
O=[N+]([O-])c1ccc(Nc2ccccc2)c([N+](=O)[O-])c1,2.4%,-12.8%,-1.4%,-32.2%,-7.05%,8.5%
Cc1ccc(-c2oc(-c3ccc(C)cc3)c3cc(C)c(C)cc23)cc1,4.8%,13.5%,-6.7%,8.5%,-8.6%,-4.6%
CC1(C)CC(C)(Br)C(Br)C(=O)C1C(O)(C(F)(F)F)C(F)(F)F (configuration not stated),99.5% (active),99.8% (active),99.8% (active),99.2% (active),99.6% (active),99.8% (active)
Nn1c(Cc2ccccc2)n[nH]c1=O,10.2%,-13.3%,12.2%,6.55%,-9.4%,-14.2%
CC(C)c1ccc2c(c1)CC[C@H]1[C@](C)(COCCC#N)CCC[C@]21C,-10.9%,-28.2%,-14.2%,-63.1%,-17.1%,-30%
O=C1CSC(c2cccc(O)c2)N1c1nncs1 (configuration not stated),6.75%,12.9%,21.9%,12.7%,14.2%,15.2%
COc1ccc2oc(=O)[nH]c2c1,5.3%,-3.95%,9.9%,13.1%,-6.9%,-4.5%
CC(C)CC(=O)C(C)C(C)C (configuration not stated),12.4%,-1.85%,4.25%,-4.25%,4%,1.5%
CCC1=NC(C(F)(F)F)(C(F)(F)F)N=C(N2CCOCC2)O1,23.8%,6.15%,9.2%,14.4%,22.4%,2.2%
Cc1ccc(S(=O)(=O)C23N=NC(C)(C)C2N=NC3(C)C)cc1 (configuration not stated),-10.8%,-19.8%,-6.9%,-58%,-46.6%,5.4%
CCOC(=O)c1ccc(Nc2nc3ccccc3nc2C(=O)OCC)cc1,-31.8%,-39.1%,-4.95%,-3.7%,18.4%,-26.9%
Cc1cccc2c(N)c3cccc(C(=O)NCC[N+](C)(C)[O-])c3nc12,8.7%,-13.3%,11.1%,31%,18.4%,20.6%
CNC(=S)c1ccc(Cl)cc1,12.3%,-20.6%,-15.1%,-29.8%,-2.05%,11.3%
CCOC(=O)Cn1c(C(F)(F)F)nc2nc(Cl)c(Cl)nc21,-0.6%,-22.9%,-33.5%,-94.9%,-19.9%,-17.1%
COC(=O)c1ccccc1NC(=O)c1cc(C(=O)O)c(C(=O)Nc2ccccc2C(=O)OC)cc1C(=O)O,0.75%,10.2%,4.95%,4.35%,-3.7%,23.1%
COC1OC(C(C)O)C2OC(C)(C)OC12 (configuration not stated),40.5%,29.1%,32.2%,1.5%,18.9%,13.3%
